Screening results from PubChem.
Sampled rows, rich in hits. Any-hit rate of the full collection: about 2%.
M4 ag – CHRM4 agonism in calcium assay; AID 624127; actives 0.14% (n = 360,000); P08173; activation, % at 3 µM; CHO-K1 hM4/Gqi5, Fluo-8 calcium fluorescence; vehicle 0%, full acetylcholine response 100%;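 active = activation above the run mean over all test wells plus 3 SD, cut at about 32% in these data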;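 also: peak over basal fluorescence ratio per well then scaled between controls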
Target sequence (P08173 whole entry, looked up): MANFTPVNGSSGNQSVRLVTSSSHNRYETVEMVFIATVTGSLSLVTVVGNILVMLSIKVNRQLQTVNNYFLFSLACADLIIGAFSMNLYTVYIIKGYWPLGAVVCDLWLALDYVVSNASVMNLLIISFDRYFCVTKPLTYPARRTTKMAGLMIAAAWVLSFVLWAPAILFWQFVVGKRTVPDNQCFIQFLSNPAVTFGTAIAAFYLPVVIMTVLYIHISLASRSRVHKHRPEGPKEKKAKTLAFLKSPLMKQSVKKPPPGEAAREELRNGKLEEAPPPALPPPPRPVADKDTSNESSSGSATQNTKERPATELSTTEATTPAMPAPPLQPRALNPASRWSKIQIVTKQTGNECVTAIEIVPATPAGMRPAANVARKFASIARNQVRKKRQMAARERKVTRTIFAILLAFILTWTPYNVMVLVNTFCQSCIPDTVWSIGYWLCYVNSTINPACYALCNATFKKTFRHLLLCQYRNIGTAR
CHRM4 antagonist – blocks acetylcholine activation of human M4 receptor; CHO-hM4 cells, ACh EC80, Fluo-8 calcium fluorescence; inhibition, % at 3 µM; actives 0.73% (n = 360,000); AID 624125;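 active = inhibition above its plate's cutoff, the mean inhibition of sample wells plus 3 SD, cut at about 27% in these data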
CHO-K1 Ca PAM – M1 PAM counterscreen hit in parental CHO-K1 cells; ATP EC20, Fluo-8 calcium fluorescence; 0% at ATP EC20, 100% at ATP max; actives 0.02% (n = 360,000); AID 602247; activation, % at 3 µM;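 active = activation above the run cutoff, the mean activation of all test compounds plus 3 SD, cut at about 40% in these data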;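 also: peak over basal fluorescence ratio in a 140 s read after ATP addition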
CHO-K1 Ca antag – M1 antagonist counterscreen hit in parental CHO-K1 cells; ATP-induced calcium, Fluo-8 fluorescence; actives 0.6% (n = 360,000); inhibition, % at 3 µM; AID 602250;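 active = inhibition above a per-plate cutoff, the plate's mean sample inhibition plus 3 SD, cut at about 24% in these data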
M4 PAM – CHRM4 positive allosteric modulation; activation, % at 3 µM; actives 0.4% (n = 360,000); P08173; AID 624126; CHO-K1 hM4/Gqi5, Fluo-8 calcium fluorescence, ACh EC20; 0% = ACh EC20, 100% = maximal ACh;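 active = activation above its plate's cutoff, the mean activation of sample wells plus 3 SD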
CHO-K1 Ca ag – counter-screen for M1 agonists: effect in parental CHO-K1 cells | Fluo-8 calcium fluorescence; scaled to maximal ATP response, vehicle zero | activation, % at 3 µM | actives 0.48% (n = 360,000) | AID 602248; in the data active = activation above about 15%;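 also: untransfected CHO-K1 host cells lacking M1 receptor as counterscreen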
Numbers stand for hits.

For CCOC(=O)c1ccc(NC(=S)N2CCSC2c2ccc(OC)cc2)cc1 (stereo not drawn) the results were M4 ag inactive, CHRM4 antagonist inactive, CHO-K1 Ca PAM inactive, CHO-K1 Ca antag inactive, M4 PAM inactive and CHO-K1 Ca ag inactive.
CCN(CC)CCN(C(=O)c1ccc2c(c1)OCCO2)c1nc2cc(C)cc(C)c2s1 was read as M4 ag inactive, CHRM4 antagonist inactive, CHO-K1 Ca PAM inactive, CHO-K1 Ca antag inactive, M4 PAM 17.7 and CHO-K1 Ca ag inactive.
`CC1([N+](=O)[O-])COC(c2cccc3ccccc23)OC1` (stereo not drawn) gave M4 ag inactive, CHRM4 antagonist inactive, CHO-K1 Ca PAM inactive, CHO-K1 Ca antag 26.1, M4 PAM inactive and CHO-K1 Ca ag inactive.
Screening CC(C)N1C(=O)S/C(=C/c2ccc(Sc3nc4ccccc4[nH]3)o2)C1=O returned M4 ag inactive, CHRM4 antagonist inactive, CHO-K1 Ca PAM inactive, CHO-K1 Ca antag inactive, M4 PAM inactive and CHO-K1 Ca ag inactive.
For O=S(=O)(Nc1c(F)cccc1F)c1ccc2c(c1)OCCO2 the results were M4 ag inactive, CHRM4 antagonist inactive, CHO-K1 Ca PAM inactive, CHO-K1 Ca antag inactive, M4 PAM inactive and CHO-K1 Ca ag inactive.
CCCc1nc2c(sc3nc4c(cc32)COC(C)(C)C4)c(=O)n1CCN(C)C was read as M4 ag inactive, CHRM4 antagonist inactive, CHO-K1 Ca PAM inactive, CHO-K1 Ca antag inactive, M4 PAM inactive and CHO-K1 Ca ag inactive.
For CCOC(=O)c1[nH]nc(C(=O)c2ccc(Br)cc2)c1O the results were M4 ag inactive, CHRM4 antagonist inactive, CHO-K1 Ca PAM inactive, CHO-K1 Ca antag inactive, M4 PAM inactive and CHO-K1 Ca ag inactive.
For CCCCCCCCc1nc(=S)[nH][nH]1 the results were M4 ag inactive, CHRM4 antagonist inactive, CHO-K1 Ca PAM inactive, CHO-K1 Ca antag 25, M4 PAM inactive and CHO-K1 Ca ag inactive.
COCCOC(=O)C1=C(C)NC2=C(C(=O)CC(C)(C)C2)C1c1cccnc1 (stereo not drawn) was read as M4 ag inactive, CHRM4 antagonist inactive, CHO-K1 Ca PAM inactive, CHO-K1 Ca antag inactive, M4 PAM inactive and CHO-K1 Ca ag inactive.
`CC(C)[C@H](NC(=O)[C@H](CCCN=C(N)N)NC(=O)NC(Cc1ccccc1)C(=O)O)C(=O)NC(C=O)CCCN=C(N)N` (stereo partly drawn) gave M4 ag inactive, CHRM4 antagonist inactive, CHO-K1 Ca PAM inactive, CHO-K1 Ca antag 26.8, M4 PAM inactive and CHO-K1 Ca ag inactive.
For COc1ccc(S(=O)(=O)n2nc(OC(=O)c3ccco3)cc2N)cc1 the results were M4 ag inactive, CHRM4 antagonist inactive, CHO-K1 Ca PAM inactive, CHO-K1 Ca antag inactive, M4 PAM 18 and CHO-K1 Ca ag inactive.
For COCCN1C(=O)CCC1(C)C(=O)Nc1c(C)cccc1C (stereo not drawn) the results were M4 ag inactive, CHRM4 antagonist inactive, CHO-K1 Ca PAM inactive, CHO-K1 Ca antag 25.8, M4 PAM inactive and CHO-K1 Ca ag inactive.
C[C@H]1CNC(=O)c2c(C(=O)Nc3ccc(CNC(=O)OC(C)(C)C)cc3)ncn21 was read as M4 ag inactive, CHRM4 antagonist inactive, CHO-K1 Ca PAM inactive, CHO-K1 Ca antag inactive, M4 PAM inactive and CHO-K1 Ca ag inactive.
COc1ccc(C(=O)Nc2ccc(Cl)c(S(=O)(=O)Nc3ccccc3OC)c2)cc1 was read as M4 ag inactive, CHRM4 antagonist inactive, CHO-K1 Ca PAM inactive, CHO-K1 Ca antag inactive, M4 PAM inactive and CHO-K1 Ca ag inactive.
`Cn1ncc(Oc2ccc([N+](=O)[O-])cc2)c(Cl)c1=O` gave M4 ag inactive, CHRM4 antagonist inactive, CHO-K1 Ca PAM inactive, CHO-K1 Ca antag inactive, M4 PAM inactive and CHO-K1 Ca ag 15.3.
Screening CCCCN(C(=O)c1cccc(C)c1)c1c(N)n(CCC)c(=O)[nH]c1=O returned M4 ag inactive, CHRM4 antagonist inactive, CHO-K1 Ca PAM inactive, CHO-K1 Ca antag inactive, M4 PAM inactive and CHO-K1 Ca ag inactive.
Screening Nc1nc(-c2ccccn2)nc(N)c1Cc1ccc(Cl)cc1Cl returned M4 ag inactive, CHRM4 antagonist 81.4, CHO-K1 Ca PAM inactive, CHO-K1 Ca antag inactive, M4 PAM inactive and CHO-K1 Ca ag inactive.
For CCN(CC)c1ccc(/C=C(\C#N)C(=O)c2ccc(Br)cc2)cc1 the results were M4 ag 58, CHRM4 antagonist 51, CHO-K1 Ca PAM inactive, CHO-K1 Ca antag 74, M4 PAM inactive and CHO-K1 Ca ag 110.
`O=[N+]([O-])c1cc(-c2ccccc2)cc([N+](=O)[O-])c1O` gave M4 ag inactive, CHRM4 antagonist inactive, CHO-K1 Ca PAM inactive, CHO-K1 Ca antag inactive, M4 PAM inactive and CHO-K1 Ca ag inactive.
For Cc1ccc(-n2nc(C)c3c2OC(N)=C(C#N)C3c2ccc(C)o2)cc1 (stereo not drawn) the results were M4 ag inactive, CHRM4 antagonist inactive, CHO-K1 Ca PAM inactive, CHO-K1 Ca antag inactive, M4 PAM inactive and CHO-K1 Ca ag inactive.
O=C(CSc1nnc(-c2ccncc2)n1C1CCCCC1)Nc1cccc(O)c1 was read as M4 ag inactive, CHRM4 antagonist inactive, CHO-K1 Ca PAM inactive, CHO-K1 Ca antag inactive, M4 PAM inactive and CHO-K1 Ca ag inactive.
`COc1ccc(C)cc1NC(=O)CSc1nnc2ccc(-c3ccncc3)nn12` gave M4 ag inactive, CHRM4 antagonist 27.3, CHO-K1 Ca PAM inactive, CHO-K1 Ca antag inactive, M4 PAM inactive and CHO-K1 Ca ag inactive.
Screening CC1(C(=O)NCc2cccnc2)CCN1C(=O)Cc1cccs1 (stereo not drawn) returned M4 ag inactive, CHRM4 antagonist inactive, CHO-K1 Ca PAM inactive, CHO-K1 Ca antag inactive, M4 PAM inactive and CHO-K1 Ca ag inactive.
For CCCCN(C(=O)c1cccc(S(=O)(=O)N(C)c2ccc(C)cc2)c1)c1c(N)n(CCCC)c(=O)[nH]c1=O the results were M4 ag inactive, CHRM4 antagonist inactive, CHO-K1 Ca PAM inactive, CHO-K1 Ca antag inactive, M4 PAM inactive and CHO-K1 Ca ag inactive.
`Nc1nc(NCc2ccccc2)nc(NCc2ccccc2)c1[N+](=O)[O-]` gave M4 ag inactive, CHRM4 antagonist inactive, CHO-K1 Ca PAM inactive, CHO-K1 Ca antag inactive, M4 PAM inactive and CHO-K1 Ca ag inactive.
Screening S=C(NN=C1C2CC3CC(C2)CC1C3)Nc1ccccc1 returned M4 ag inactive, CHRM4 antagonist inactive, CHO-K1 Ca PAM inactive, CHO-K1 Ca antag inactive, M4 PAM inactive and CHO-K1 Ca ag inactive.
For CCOC(=O)N1CCC(NC(=O)c2cc(C(=O)Nc3ccc(F)cc3F)ccc2CO)CC1 the results were M4 ag inactive, CHRM4 antagonist inactive, CHO-K1 Ca PAM inactive, CHO-K1 Ca antag 29, M4 PAM inactive and CHO-K1 Ca ag inactive.
COc1ccc(CC2=CC(=O)c3ccccc3C2=O)cc1 was read as M4 ag inactive, CHRM4 antagonist 33.1, CHO-K1 Ca PAM inactive, CHO-K1 Ca antag inactive, M4 PAM inactive and CHO-K1 Ca ag inactive.
`COc1ccc(OCC(O)CNC(C)c2ccccc2)cc1` (stereo not drawn) gave M4 ag inactive, CHRM4 antagonist inactive, CHO-K1 Ca PAM inactive, CHO-K1 Ca antag inactive, M4 PAM inactive and CHO-K1 Ca ag inactive.
